Screening data (PubChem)
An excerpt weighted towards active compounds, which were near 2% of everything screened.
MBNL1-CUG inh = inhibitors of human MBNL1 binding to CUG repeat RNA. Q9NR56. TR-FRET MBNL1-His/biotin-(CUG)12 binding, 665/545 ratio. Potency, µM (top dose mostly 57.5 µM), for the others: at the top dose activity change, negative = inhibition, hits mostly inhibitors. hit rate 0.036% among 280,000. AID 2675; active = well fitted inhibition curve with a large enough effect in the signal ratio, with a control signal flat, not every such curve was filed as active; inconclusive = small, poorly fitted or top-dose-only effect, or effect the other way, or a change in a side signal; inactive = no such curve, though single readings can be large or run the other way; the % refers to the signal ratio; note: % is set by controls: 0 for no effect and ±100 for the full control effect
Target sequence (Q9NR56 whole entry, looked up): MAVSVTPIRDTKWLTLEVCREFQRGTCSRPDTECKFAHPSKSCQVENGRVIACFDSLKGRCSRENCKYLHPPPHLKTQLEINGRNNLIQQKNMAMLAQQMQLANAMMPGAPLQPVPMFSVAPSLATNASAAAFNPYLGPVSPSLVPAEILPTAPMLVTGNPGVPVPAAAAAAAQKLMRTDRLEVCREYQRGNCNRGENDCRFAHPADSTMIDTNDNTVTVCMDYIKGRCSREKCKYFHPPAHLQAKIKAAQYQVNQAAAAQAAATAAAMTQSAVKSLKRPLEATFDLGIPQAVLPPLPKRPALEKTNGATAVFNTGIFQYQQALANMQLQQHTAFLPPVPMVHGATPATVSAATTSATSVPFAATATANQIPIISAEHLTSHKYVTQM
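His-tagged MBNL1 binding to biotinylated (CUG)12 RNA was measured by TR-FRET using terbium anti-His antibody (0.055 ng/ul final) and streptavidin-XL665 (5 nM final). Compounds were titrated 92 nM to 58 uM; 60 min at room temperature.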
aSyn yeast inh = alpha-synuclein toxicity inhibition in yeast; Yeast expressing alpha-synuclein, growth rescue, BacTiter-Glo, 24 h; Potency, µM (top dose mostly 46.1 µM), without a hit: at the highest dose growth rescue (activation), hits mostly activators; hit rate 0.14% among 370,000; AID 652106; note: % of control where 0% means no effect; nearly all actives have a fitted effect of over 65% in size
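Rescue of yeast growth: cells expressing toxic alpha-synuclein, induced in galactose at OD600 0.02, incubated with compound 24 h at 30 C. ATP luminescence quantified growth; inhibitors of toxicity appear as activators.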
Abeta yeast res = restores growth of yeast expressing A-beta42 peptide; yeast expressing A-beta42, growth rescue, OD600, 48 h; response scale: 0% DMSO, 100% iron-clioquinol control; Potency, µM (series often up to 46.1 µM), usual class: activators; hit rate 0.063% among 410,000; note: nearly all actives have a fitted effect of over 55% in size
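Yeast A-beta toxicity model in growth medium with pinned compounds, 48 h at 30 C; growth read as absorbance at 600 nm. Normalized to FeCl3/clioquinol equimolar mix (positive) and DMSO (negative).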
Glioma ERSR ind = ER stress response induction in glioma | Potency, µM, for inactives: at the top dose activation, hits mostly activators | hit rate 0.02% among 420,000 | U87-MG GRP78 promoter luciferase reporter, 16 h | AID 602332; note: series mostly up to about 76 µM; % of control where 0% means no effect; nearly all actives have a fitted effect of over 35% in size
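ERSR induction read as luciferase luminescence (Bright-Glo, 10 min at room temperature) in stably transfected human U87-MG glioma cells exposed to compounds for 16 h, using GRP78 as sensor.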
FUS yeast rescue = suppressors of FUS proteinopathy in yeast | hit rate 0.24% among 390,000 | Potency, µM (titrated, usually from 76.6 µM), actives largely listed as activators | S. cerevisiae FUS-expressing, growth rescue, OD600, 24 h;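 note: plate controls were DMSO vehicle for no effect and reference control for full effect; nearly all actives have a fitted effect of over 55% in size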
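Yeast expressing FUS under galactose induction, OD 0.005 in 2% galactose medium; compounds in a dilution series, 24 h at 30C. Growth rescue by absorbance at 600 nm; CP55940 positive control, DMSO negative.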
TDP-43 yeast inh = TDP-43 toxicity inhibition in yeast. hit rate 1.8% among 410,000. TDP-43 expressing yeast growth rescue, BacTiter-Glo, 24 h. AID 652104. Potency, µM (titrated, usually from 46.1 µM), without a hit: at the top dose growth rescue (activation), hits mostly activators; note: % of control where 0% means no effect; nearly all actives have a fitted effect of over 50% in size
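Readout is BacTiter-Glo luminescence of cell growth, so inhibitors register as activators. TDP-43-expressing yeast at OD600=0.02 in galactose medium, after raffinose pregrowth to mid-log, were incubated with compound for 24 hr at 30 deg C.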
* hit, by the source's call; i = inactive; ? = inconclusive; . = not tested or not shown; [ ] = remark or other dose. Unless noted, calls come from the whole dose curve; as a rule, active = well fitted curve in the direction sought with a large enough effect; inconclusive = small, poorly fitted or top-dose-only effect, or another doubt; inactive = no such curve, though single readings can be large; an effect the other way counts as inactive or inconclusive. Potency is the fitted concentration of half-maximal effect.

SMILES | MBNL1-CUG inh | aSyn yeast inh | Abeta yeast res | Glioma ERSR ind | FUS yeast rescue | TDP-43 yeast inh
COc1cc2nc(CC(O)c3nc4cc(OC)c(OC)cc4[nH]3)[nH]c2cc1OC (configuration not stated) | . | . | . | -3% | . | .
Oc1ccc(Cc2ccc(Cl)cc2)c(O)c1 | -4% | -20% | i | 2% | i | ?
O=C(Oc1c(-c2ccccc2)c(=O)n2c3c(cccc13)CC2)c1cccc([N+](=O)[O-])c1 | 6% | ? | 14µM* | -7% | i | -29%[1.82 µM]
N=C1SCC(=O)N1c1ncc(Cc2ccc(F)cc2)s1 | 20% | 10% | ? | 3% | i | 10µM*
COc1ccccc1OCC(=O)N/N=C/C=C/c1ccc([N+](=O)[O-])o1 | ? | ? | i | -8% | . | 13µM*
CSc1ccccc1C(=O)NCC1Cc2cccc(-c3ncccc3C)c2O1 (configuration not stated) | . | . | . | -2% | . | .
Cc1cccc(OCCn2c(NC(=O)c3ccco3)nc3ccccc32)c1 | 2% | 5% | i | 7% | i | 16µM*
O=C(OC12CCCN(C1)/C(=C/c1ccc(Cl)cc1)C2)c1ccno1 (configuration not stated) | . | . | . | . | i | .
O=C(NCc1ccco1)c1cc2cc(Br)ccc2o1 | 2% | -3% | i | 5% | i | 22µM*
CCCCCCCCCCCCOC(=O)N1CCN(/[N+]([O-])=N/Oc2ccc([N+](=O)[O-])cc2[N+](C)=O)CC1 | . | -47% | . | 1% | . | .
Cc1c(C)c2c(c(C)c1OC(=O)CCC(=O)OCCO)CC[C@](C)(CCC[C@H](C)CCC[C@H](C)CCCC(C)C)O2 | . | . | . | -1% | . | .
Cc1nc(-c2ccc(F)cc2)sc1CCNC(=O)c1ccccc1 | . | . | i | -1% | i | 18µM*
CCC1(C2CCN(Cc3c(C)[nH]c4ccccc34)CC2)NC(=O)N(Cc2ccc3c(c2)OCO3)C1=O (configuration not stated) | . | . | . | 2% | . | .
O=S(=O)(c1ccccc1Cl)N1CCCC1c1nc(-c2ccccc2Cl)no1 (configuration not stated) | -7% | 16% | i | -5% | i | 14µM*
COc1cc2c(cc1OC)C(=O)OC2 | . | . | . | -2% | . | .
O=C(COC(=O)/C=C/c1c(F)cccc1Cl)NCC1CCCO1 (configuration not stated) | . | -5% | i | -2% | i | -9%
COc1cc(NC(=O)C(c2ccccc2)c2ccccc2)c(C(=O)O)cc1OC | -14% | 1% | i | -1% | i | 22µM*
COc1ccc(-c2nc3scc(CCNS(=O)(=O)c4cccs4)n3n2)cc1 | . | . | i | -1% | i | 25µM*
COCC(=O)Nc1cc(C(=O)N2CCOc3ccccc3C2)cc2nc(-c3cccnc3)n(C)c12 | . | . | . | -6% | . | .
O=C(COc1ccccc1)NNC(=S)NC(=O)c1ccccc1 | -3% | ? | ? | 1% | i | 3.5µM*
CC(Oc1cccc(Cl)c1)C(=O)Nc1ccc([N+](=O)[O-])cn1 (configuration not stated) | ? | -3% | i | -4% | . | 13µM*
COc1cccc(C(=O)Nc2cc(NC(=O)c3ccco3)ccc2OC)c1 | -4% | 1% | i | -2% | i | ?
O=C(Nc1ccccn1)C1CCN(S(=O)(=O)c2ccc3ccccc3c2)CC1 | . | 8% | i | 0% | i | 11µM*
CCN1CCCC1CNC(=O)c1cnn(-c2nccc(-c3cccs3)n2)c1C(C)C (configuration not stated) | . | . | . | -4% | . | .
COC(=O)c1ccc2c(c1)N(Cc1cc(C)ccc1C)C(=O)c1ccccc1S2 | . | 4% | i | -3% | i | 0%
SMILES | MBNL1-CUG inh | aSyn yeast inh | Abeta yeast res | Glioma ERSR ind | FUS yeast rescue | TDP-43 yeast inh
CCCCn1c(SCc2nc3ccccc3s2)nc2cc(S(N)(=O)=O)ccc21 | 1% | -4% | i | -3% | 22µM* | -24%
CN(Cc1ccc(Cl)s1)C(=O)CCl | -6% | -20% | i | -13% | i | 10µM*
c1ccc(Sc2ncnc3ccccc23)cc1 | -1% | 9% | i | -2% | i | 13µM*
CCOC(=O)/C=C(\C)Sc1cc(=O)oc2ccccc12 | ? | -8% | i | -9% | i | 14µM*
COc1ccccc1/C=N/OCC(=O)NCc1ccc2c(c1)OCO2 | ? | -1% | i | -4% | i | -5%
N/C(=N\OC(=O)/C=C/c1ccc(Br)cc1)c1ccccn1 | 4% | 1% | i | -6% | i | 18µM*
COc1ccc(Cl)cc1NC(=O)CN(C)CC(=O)Nc1ccccc1-c1ccccc1 | -7% | 10% | i | -6% | i | ?
O=C(c1ccc2c(c1)N(Cc1ccc(Cl)cc1)C(=O)c1ccccc1S2(=O)=O)N1CCc2ccccc21 | . | . | i | -1% | 7.9µM* | 0%
COc1ccc(Cn2c(C(=O)O)c(CNCCc3ccccc3Cl)c3ccc(C)cc32)cc1 | . | . | i | -3% | 14µM* | ?
Cc1ccc(S(=O)(=O)N2CCOCC2)cc1NC(=O)COC(=O)CCc1c[nH]c2ccccc12 | . | -3% | i | -5% | . | -6%
O=c1c2c(-c3ccc(Cl)cc3)csc2nc2n1CCC2 | -5% | -3% | i | -2% | . | 14µM*
CC(=O)Nc1ccc2c(c1Br)Cc1ccccc1-2 | . | -9% | i | 1% | i | 18µM*
CCc1ccc(-c2nnn(CCC(=O)OC)n2)cc1 | 3% | 8% | i | -12% | i | 16µM*
CCOC(=O)c1c(C)[nH]c(C(=O)CN2C(=O)NC3(CCCC3)C2=O)c1C | . | -4% | i | 2% | i | -6%
COc1ccc(Nc2ncnc3sc4c(c23)CCCC4)cc1 | . | -7% | i | -3% | i | 20µM*
O=[N+]([O-])c1ccc(-c2c(-c3ccccc3)ncc3ccc(F)cc23)cc1 | . | -24% | i | 0% | i | 18µM*
O=C(CSc1nccn1Cc1ccccc1)NCc1ccc(F)cc1 | . | 8% | i | -3% | i | 4%
